Experimental data as given in PubChem BioAssay.
Results filed as inconclusive are left out. Active and inactive are the calls of the source.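 Rule for the calls, unless noted: active = binding below the plate cutoff, the plate median minus 3 SD, with a reading above zero; inconclusive = below the plate cutoff but reading exactly zero; inactive = the rest.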

Experiments:
[1] = yeast TOR pathway RPL19A-GFP modulators, primary screen, cell-based, S. cerevisiae, multiplex flow cytometry (AID 1862; in the data active = percent of DMSO control GFP below about 86%;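 note: lower values mimic rapamycin by blocking the RPL19A rise seen in DMSO cells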); details: S. cerevisiae RPL19A-GFP strain, flow cytometry fluorescence, 3 h; at 10 µM; stronger effect = lower value
[2] = modulators of MEP2-GFP levels in yeast, primary screen, S. cerevisiae, multiplex flow cytometry (AID 1867;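 active = GFP response, as percent of the DMSO control, above the screen-wide mean plus 3 SD, about 139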;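 note: median GFP channel fluorescence of barcode-gated MEP2-GFP cells measured by flow cytometry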); details: S. cerevisiae MEP2-GFP strain, 3 h, at 10 µM, stronger effect = higher value, 100% means same as DMSO wells
[3] = modulators of CIT2-GFP expression in yeast, primary screen, S. cerevisiae, GFP fusion, multiplex flow cytometry (AID 1870;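 active = percent response above a set limit, the screen-wide mean plus 3 SD, cut at about 130% in these data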;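 note: barcoded CIT2-GFP strain pooled with four other GFP strains with rapamycin as positive control; median GFP fluorescence per well over plate mean of DMSO wells so 100% = DMSO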); details: 3 h, at 10 µM, stronger effect = higher value
[4] = modulators of LAP4-GFP expression in yeast, primary screen, S. cerevisiae, multiplex flow cytometry (AID 1873;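 active = GFP signal, as percent of the solvent control, above the screen mean plus 3 SD, about 149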); details: 3 h, at 10 µM, stronger effect = higher value
[5] = modulators of AGP1-GFP expression in yeast TOR pathway, primary screen, cell-based, multiplex flow cytometry, S. cerevisiae (AID 1887;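 active = GFP signal above the screen-wide mean plus 3 SD, that is over about 124.5% of the solvent control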;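 note: AGP1-GFP fusion strain of S. cerevisiae within a five-strain barcoded multiplex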); details: 3 h, at 10 µM, stronger effect = higher value
[6] = RPL19A-GFP modulators, yeast TOR pathway, confirmation, cell-based, S. cerevisiae, flow cytometry, cherry picks, mother/daughter gates (AID 2270;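 active = GFP response below 50% of the DMSO control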); details: S. cerevisiae RPL19A-GFP strain, 3 h, at 10 µM, stronger effect = lower value, 100 = same GFP as DMSO wells
[7] = LAP4-GFP expression modulators in yeast, confirmation, cell-based, cherry picks, flow cytometry, mother/daughter gates (AID 2271;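 active = GFP response above 150% of the DMSO control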;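 note: ratio of sample to DMSO plate mean so 100% equals DMSO level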); details: S. cerevisiae LAP4-GFP strain, 3 h, at 10 µM, stronger effect = higher value, 100 means same as DMSO control
[8] = modulators of MEP2-GFP levels in yeast, confirmation, S. cerevisiae, flow cytometry GFP, cherry picks (AID 2272;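 active = GFP response above 150% of the DMSO control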;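 note: ratio of well signal to plate DMSO mean so 100% equals DMSO level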); details: S. cerevisiae MEP2-GFP strain, 3 h, at 10 µM, stronger effect = higher value
[9] = modulators of CIT2-GFP expression in yeast, confirmation, S. cerevisiae, GFP fusion, cherry picks, mother/daughter gates (AID 2274;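 active = GFP response above 150% of the DMSO level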); details: S. cerevisiae CIT2-GFP strain, flow cytometry, 3 h, at 10 µM, stronger effect = higher value
[10] = inhibitors of CD8+ T cell-vesicle binding, pilot screen, LFA-1/ICAM-1 modulator project, MLPCN validation set, flow cytometry (AID 2523;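 active = response below a set limit, under 55% cells CD8-positive and vesicle-bound, and CD8 cells' 90th-percentile brightness under 279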;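 for vesicle binding response: mean PE anti-B7-1 fluorescence of CD8+ cells relative to row control; 100% = QL9-loaded vesicles with DMSO vehicle in the same plate row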); details: 2C mouse CD8+ T cells, at 7 µM, stronger effect = lower value; double positive events: measured here: CD8+/vesicle+ event percentage
[11] = target: Integrin beta-1 (Homo sapiens) + Integrin alpha-4 (Homo sapiens) (UniProt P13612+P05556); experiment: inhibition of HUTS-21 binding to VLA-4, pilot screen, VLA-4 allosteric modulator project, U937 cells, HUTS-21 mAb, flow cytometry, validation set (AID 2674;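 active = inhibition above 50%, about 3 SD of the validation set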;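 note: antibody binding induced by the VLA-4 ligand LDV present at three times its Kd; 0% = LDV ligand with antibody and no compound and 100% = antibody without LDV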); details: HUTS-21 LIBS mAb binding, at 6.7 µM, stronger effect = higher value, binding induced by LDV ligand
Chain of Integrin beta-1 (Homo sapiens) + Integrin alpha-4 (Homo sapiens) (P05556 whole entry, looked up): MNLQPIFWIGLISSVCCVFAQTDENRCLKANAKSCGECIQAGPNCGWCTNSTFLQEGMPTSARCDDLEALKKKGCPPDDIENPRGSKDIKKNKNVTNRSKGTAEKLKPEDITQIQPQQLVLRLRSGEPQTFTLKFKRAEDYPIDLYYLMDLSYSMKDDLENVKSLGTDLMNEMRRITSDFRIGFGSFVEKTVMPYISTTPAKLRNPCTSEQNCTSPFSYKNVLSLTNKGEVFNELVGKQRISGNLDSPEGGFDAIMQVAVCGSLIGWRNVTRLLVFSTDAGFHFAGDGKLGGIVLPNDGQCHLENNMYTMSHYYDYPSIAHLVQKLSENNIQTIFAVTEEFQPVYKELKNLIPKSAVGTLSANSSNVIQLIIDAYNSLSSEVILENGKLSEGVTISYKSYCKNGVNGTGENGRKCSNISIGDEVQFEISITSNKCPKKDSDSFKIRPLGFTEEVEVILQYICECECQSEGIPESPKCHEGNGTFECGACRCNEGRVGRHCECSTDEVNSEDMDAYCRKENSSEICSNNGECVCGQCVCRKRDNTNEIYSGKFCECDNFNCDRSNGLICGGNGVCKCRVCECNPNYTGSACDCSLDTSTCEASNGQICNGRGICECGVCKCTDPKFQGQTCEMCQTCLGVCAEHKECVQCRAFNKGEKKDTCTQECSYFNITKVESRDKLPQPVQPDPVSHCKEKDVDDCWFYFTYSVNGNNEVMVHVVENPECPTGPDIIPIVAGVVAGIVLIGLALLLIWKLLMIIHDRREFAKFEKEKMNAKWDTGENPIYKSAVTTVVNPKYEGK
Chain of Integrin beta-1 (Homo sapiens) + Integrin alpha-4 (Homo sapiens) (P13612 whole entry, looked up): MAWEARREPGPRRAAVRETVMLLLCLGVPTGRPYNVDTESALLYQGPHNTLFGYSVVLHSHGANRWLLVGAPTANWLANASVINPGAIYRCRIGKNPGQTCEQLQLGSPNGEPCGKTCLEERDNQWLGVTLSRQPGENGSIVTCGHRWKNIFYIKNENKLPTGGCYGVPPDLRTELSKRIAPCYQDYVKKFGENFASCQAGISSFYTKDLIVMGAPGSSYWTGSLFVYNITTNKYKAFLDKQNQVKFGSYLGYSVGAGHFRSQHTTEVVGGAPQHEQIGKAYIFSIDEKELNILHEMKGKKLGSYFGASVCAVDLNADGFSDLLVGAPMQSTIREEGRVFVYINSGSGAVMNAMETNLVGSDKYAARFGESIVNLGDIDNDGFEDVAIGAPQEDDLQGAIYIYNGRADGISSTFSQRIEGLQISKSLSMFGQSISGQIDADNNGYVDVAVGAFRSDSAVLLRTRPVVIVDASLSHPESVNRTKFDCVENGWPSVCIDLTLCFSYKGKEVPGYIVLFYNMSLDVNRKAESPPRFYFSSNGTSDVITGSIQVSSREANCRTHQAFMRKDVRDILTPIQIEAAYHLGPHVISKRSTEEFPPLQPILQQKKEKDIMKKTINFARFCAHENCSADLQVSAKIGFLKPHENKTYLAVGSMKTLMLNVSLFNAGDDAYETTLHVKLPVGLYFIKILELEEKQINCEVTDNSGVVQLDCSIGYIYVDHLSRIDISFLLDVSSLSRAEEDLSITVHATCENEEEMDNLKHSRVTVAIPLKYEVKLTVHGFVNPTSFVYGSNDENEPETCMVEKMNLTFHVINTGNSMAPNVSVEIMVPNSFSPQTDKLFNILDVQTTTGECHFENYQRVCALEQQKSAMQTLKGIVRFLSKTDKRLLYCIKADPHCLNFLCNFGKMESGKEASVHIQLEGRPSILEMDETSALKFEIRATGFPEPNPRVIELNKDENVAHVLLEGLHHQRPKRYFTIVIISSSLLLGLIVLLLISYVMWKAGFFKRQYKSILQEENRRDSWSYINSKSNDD

[12] = superoxide lowering in aged yeast cells, pilot screen, validation compound set (AID 2706;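 active = superoxide response below 65% of plate, a cut near 3 SD across the whole screen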;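 note: yeast exposed to compound for one week at 30 degrees C before staining; 100% = mean of all compound wells on the same plate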); details: S. cerevisiae aging, superoxide DHE fluorescence; at 10 µM; stronger effect = lower value
[13] = target: Beta-adrenergic receptor kinase 1 (Homo sapiens) (UniProt P25098); experiment: GRK2 binders displacing RNA aptamer, biochemical, validation, human GRK2, bead flow cytometry (AID 488806;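 active = aptamer binding inhibition above 30%, about 3 SD of noise from non-fluorescent compounds; inactive = inhibition at or below 30%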); details: bead-bound GRK2, FAM-aptamer displacement, at 10 µM, stronger effect = higher value
Chain of Beta-adrenergic receptor kinase 1 (Homo sapiens) (P25098 whole entry, looked up): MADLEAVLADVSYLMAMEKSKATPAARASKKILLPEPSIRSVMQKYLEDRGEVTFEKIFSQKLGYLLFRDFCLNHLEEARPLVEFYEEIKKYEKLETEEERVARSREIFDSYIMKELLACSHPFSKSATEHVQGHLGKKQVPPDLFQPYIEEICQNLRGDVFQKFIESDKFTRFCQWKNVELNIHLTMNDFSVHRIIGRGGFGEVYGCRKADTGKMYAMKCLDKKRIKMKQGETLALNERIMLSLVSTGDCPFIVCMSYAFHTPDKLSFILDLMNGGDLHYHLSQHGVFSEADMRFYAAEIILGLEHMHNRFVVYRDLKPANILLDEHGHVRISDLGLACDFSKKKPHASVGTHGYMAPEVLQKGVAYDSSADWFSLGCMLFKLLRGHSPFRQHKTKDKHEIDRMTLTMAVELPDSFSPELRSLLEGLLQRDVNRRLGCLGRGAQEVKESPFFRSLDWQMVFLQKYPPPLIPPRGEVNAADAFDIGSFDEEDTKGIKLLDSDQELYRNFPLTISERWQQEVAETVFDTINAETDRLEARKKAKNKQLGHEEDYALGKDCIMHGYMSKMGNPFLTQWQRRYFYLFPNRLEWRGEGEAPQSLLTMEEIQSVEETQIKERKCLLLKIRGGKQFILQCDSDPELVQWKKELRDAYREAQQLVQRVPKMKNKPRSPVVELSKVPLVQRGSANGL

[14] = target: Beta-2 adrenergic receptor (Homo sapiens) (UniProt P07550); experiment: beta2AR agonists driving receptor internalization, pilot screen, cell-based, FAP fluorogen, flow cytometry, validation set (AID 504459;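 active = percent response above 42, roughly 3 SD of non-fluorescent test compounds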;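 note: agonist-driven loss of surface beta2AR via internalization measured by FAP dye flow cytometry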); details: Am2.2-beta2AR cells, FAP surface receptor flow cytometry; at 10 µM; stronger effect = higher value
Chain of Beta-2 adrenergic receptor (Homo sapiens) (P07550 whole entry, looked up): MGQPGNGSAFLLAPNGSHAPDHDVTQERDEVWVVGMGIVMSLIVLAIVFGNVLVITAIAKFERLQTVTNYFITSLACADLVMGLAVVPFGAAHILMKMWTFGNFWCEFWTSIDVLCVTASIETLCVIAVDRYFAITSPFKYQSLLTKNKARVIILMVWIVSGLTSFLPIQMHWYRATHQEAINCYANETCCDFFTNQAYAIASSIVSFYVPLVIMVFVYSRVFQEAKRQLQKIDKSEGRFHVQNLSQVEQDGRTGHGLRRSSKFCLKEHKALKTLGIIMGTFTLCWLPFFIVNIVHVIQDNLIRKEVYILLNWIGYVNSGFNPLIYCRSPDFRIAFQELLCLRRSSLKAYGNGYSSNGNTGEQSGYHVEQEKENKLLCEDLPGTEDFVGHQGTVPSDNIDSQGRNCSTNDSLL

[15] = target: AP-2 complex subunit beta (Homo sapiens) (UniProt P63010); experiment: inhibitors of arrestin peptide binding to AP2, pilot screen, biochemical, validation set, GST-AP2 beads, flow cytometry (AID 504541;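 active = inhibition above 54%, about 3 SD of non-fluorescent compounds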;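 note: AP2 carries R879A mutation and is captured from E. coli lysate; bead-bound FITC arrestin peptide fluorescence measuring arrestin peptide binding to AP2; 0% = DMSO wells and 100% = excess unlabeled arrestin peptide control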); details: FITC arrestin peptide, at 10 µM, stronger effect = higher value, AP2 beta2 appendage fragment, R879A mutant
Chain of AP-2 complex subunit beta (Homo sapiens) (P63010 whole entry, looked up, the tested form may be a part, one chain of several): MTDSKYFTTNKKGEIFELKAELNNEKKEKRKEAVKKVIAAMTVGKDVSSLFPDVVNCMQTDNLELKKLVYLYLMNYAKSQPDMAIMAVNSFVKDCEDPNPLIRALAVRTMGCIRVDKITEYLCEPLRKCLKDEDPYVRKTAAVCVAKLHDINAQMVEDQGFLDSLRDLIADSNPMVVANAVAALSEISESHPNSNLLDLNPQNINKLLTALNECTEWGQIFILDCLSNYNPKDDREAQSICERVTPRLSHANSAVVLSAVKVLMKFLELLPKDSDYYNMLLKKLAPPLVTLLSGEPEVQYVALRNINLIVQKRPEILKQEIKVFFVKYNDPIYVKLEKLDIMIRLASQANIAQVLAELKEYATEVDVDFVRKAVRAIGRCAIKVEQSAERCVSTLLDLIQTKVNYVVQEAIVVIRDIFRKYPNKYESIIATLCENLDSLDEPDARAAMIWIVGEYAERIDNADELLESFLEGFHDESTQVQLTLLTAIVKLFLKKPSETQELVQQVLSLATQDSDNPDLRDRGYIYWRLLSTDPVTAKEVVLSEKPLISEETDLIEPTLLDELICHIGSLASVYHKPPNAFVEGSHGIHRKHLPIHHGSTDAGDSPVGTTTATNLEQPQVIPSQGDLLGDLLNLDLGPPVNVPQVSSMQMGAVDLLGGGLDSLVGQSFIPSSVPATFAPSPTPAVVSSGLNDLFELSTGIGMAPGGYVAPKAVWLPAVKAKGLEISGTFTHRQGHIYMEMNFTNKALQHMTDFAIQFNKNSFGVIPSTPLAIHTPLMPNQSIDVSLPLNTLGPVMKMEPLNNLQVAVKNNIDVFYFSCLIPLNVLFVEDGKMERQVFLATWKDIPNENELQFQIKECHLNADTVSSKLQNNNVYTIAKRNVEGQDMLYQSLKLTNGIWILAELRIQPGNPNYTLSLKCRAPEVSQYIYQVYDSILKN

[16] = yeast V-ATPase proton transport modulators, S. cerevisiae, pHLuorin, HTS validation (AID 504600; in the data active = response above about 15%;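 note: plate controls were DMSO for no effect and reference compound for full effect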); details: S. cerevisiae pHLuorin cytosolic pH, at 10 µM, stronger effect = higher value
[17] = system: anti-desmoglein-3 scFv antibody binding to human DSG3; experiment: inhibitors of anti-DSG3 scFv binding to DSG3, pilot screen, biochemical, validation compound set, bead-based, flow cytometry (AID 588368); details: Protein G beads, DSG3-Fc, scFv-GFP binding, at 10 µM, stronger effect = lower value;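 note: signal is the median channel fluorescence of bead-bound GFP antibody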
[18] = inhibitors of fungal efflux pumps CDR1, CDR2, MDR1, pilot screen, validation compound set, multiplex, phenotypic (AID 588506;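 active = efflux inhibition above 0.42, the validation set average plus 4 SD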;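 note: Nile Red retained in cells so higher fluorescence means more efflux inhibition; 0 = negative control wells and 1 = enniatin B 25 µM full block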); details: S. cerevisiae pump-expressing triplex, Nile Red efflux flow cytometry; at 10 µM; stronger effect = higher value; the pumps come from Candida albicans
[19] = target: ATP-binding cassette sub-family B member 6 (Homo sapiens) (UniProt Q9NP58); experiment: ABCB6 transporter inhibitors, pilot screen, K562-ABCB6 cells, flow cytometry, validation set (AID 588550;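 active = inhibition above the screen-wide mean plus 3 SD, about 51%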;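 note: 0% = DMSO wells and 100% = benzethonium chloride 70 µM positive control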); details: K562-ABCB6 porphyrin accumulation, 1 h, at 10 µM, stronger effect = higher value
Chain of ATP-binding cassette sub-family B member 6 (Homo sapiens) (Q9NP58 whole entry, looked up): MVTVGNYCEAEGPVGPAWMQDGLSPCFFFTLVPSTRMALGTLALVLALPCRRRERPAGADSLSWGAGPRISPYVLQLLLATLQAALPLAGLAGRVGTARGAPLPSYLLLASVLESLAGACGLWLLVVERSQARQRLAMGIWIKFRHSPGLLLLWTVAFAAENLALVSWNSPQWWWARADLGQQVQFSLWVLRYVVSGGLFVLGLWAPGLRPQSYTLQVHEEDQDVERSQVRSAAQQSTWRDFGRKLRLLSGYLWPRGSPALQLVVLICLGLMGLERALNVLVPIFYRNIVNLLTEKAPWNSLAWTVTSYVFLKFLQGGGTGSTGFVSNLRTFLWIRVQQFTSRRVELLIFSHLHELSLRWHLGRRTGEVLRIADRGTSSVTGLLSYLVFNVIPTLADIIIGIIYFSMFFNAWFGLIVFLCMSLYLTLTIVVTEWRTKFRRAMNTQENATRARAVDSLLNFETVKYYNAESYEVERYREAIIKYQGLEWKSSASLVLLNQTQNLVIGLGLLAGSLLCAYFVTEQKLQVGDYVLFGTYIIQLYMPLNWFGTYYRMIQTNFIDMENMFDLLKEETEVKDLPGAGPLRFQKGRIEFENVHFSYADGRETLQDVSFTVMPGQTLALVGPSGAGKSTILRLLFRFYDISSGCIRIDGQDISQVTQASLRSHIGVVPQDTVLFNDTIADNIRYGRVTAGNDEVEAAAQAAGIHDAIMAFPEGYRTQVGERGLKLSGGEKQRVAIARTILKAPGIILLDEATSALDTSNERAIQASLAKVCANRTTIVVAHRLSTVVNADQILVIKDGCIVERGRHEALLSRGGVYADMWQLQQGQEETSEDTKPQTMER

[20] = promoters of myeloid differentiation in arrested cells, primary screen, cell-based, GFP/MAC1 double positive, flow cytometry, validation set (AID 588685;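 active = differentiation response of at least 50%, scaled between solvent and reference control, from cells with both markers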;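 note: compound exposure lasts four days before antibody staining and flow analysis; 0% = DMSO wells and 100% = 5 µM fulvestrant positive control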); details: ER-HoxA9 marrow cells, stronger effect = higher value, normalized: vehicle 0, fulvestrant 100
[21] = measured here: daughter cell gate
[22] = measured here: mother cell gate

**Q.** For `CS(=O)(=O)Nc1cccc(C(=O)CC2(O)C(=O)Nc3ccc(Br)cc32)c1` (configuration not stated), which percent of DMSO control GFP [1] is on record?
**A.** 85.9% (inactive)

**Q.** And the GFP response vs DMSO [2]?
**A.** 150% (active)

**Q.** What about the percent response of DMSO control [3] of the same compound?
**A.** 142% (active)

**Q.** And the GFP response vs DMSO [4]?
**A.** 139% (inactive)

**Q.** What about the GFP response, % of DMSO [5] of the same compound?
**A.** 129% (active)

**Q.** And the GFP response vs DMSO [6]?
**A.** 101% (inactive)

**Q.** And the GFP response vs DMSO [6, 21]?
**A.** 92.4%

**Q.** And the GFP response vs DMSO [6, 22]?
**A.** 96.2%

**Q.** What about the GFP response relative to DMSO [7] of the same compound?
**A.** 98.2% (inactive)

**Q.** What about the GFP response relative to DMSO ([7]; measured here: daughter cell gate response) of the same compound?
**A.** 95.9%

**Q.** And the GFP response relative to DMSO ([7]; measured here: mother cell gate response)?
**A.** 96.2%

**Q.** And the GFP response vs DMSO [8]?
**A.** 99% (inactive)

**Q.** And the GFP response, % of DMSO [9]?
**A.** 100% (inactive)

**Q.** What about the GFP response, % of DMSO [9, 21] of the same compound?
**A.** 90.2%

**Q.** What about the GFP response, % of DMSO [9, 22] of the same compound?
**A.** 90.7%

**Q.** What about the double positive events [10] of the same compound?
**A.** 57.6%

**Q.** And the vesicle binding response [10]?
**A.** 34.1% (inactive)

**Q.** What about the inhibition [11] of the same compound?
**A.** -10.8% (inactive)

**Q.** And the superoxide response (% of plate) [12]?
**A.** 112% (inactive)

**Q.** What about the aptamer binding inhibition [13] of the same compound?
**A.** 4% (inactive)

**Q.** What about the response [14] of the same compound?
**A.** -1.29% (inactive)

**Q.** What about the inhibition [15] of the same compound?
**A.** 50% (inactive)

**Q.** What about the response [16] of the same compound?
**A.** -8.12% (inactive)

**Q.** What about the binding (% of control) [17] of the same compound?
**A.** 101% (inactive)

**Q.** And the efflux inhibition (fraction of control) [18]?
**A.** 0.08 (inactive)

**Q.** And the inhibition [19]?
**A.** 7% (inactive)

**Q.** And the differentiation response [20]?
**A.** 5.13% (inactive)
